The list is not random: actives were taken first. Their share in the collection is about 3.8%.
KCNH2 3.1 block: inhibitors of human KCNH2 3.1 potassium channel isoform. U2OS KCNH2 3.1, thallium flux FluxOr; hits give low values. activity change, % (tested at about 1.8 µM). 340,000 compounds, 0.95% hits. AID 720553;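 active means maximum activity change below -70%; inconclusive means maximum activity change from -70% to -50%; inactive means maximum activity change above -50%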;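 further: thallium influx rate constant from kinetic fluorescence after stimulation buffer; on the % scale 0 is the no-effect control and ±100 the full control effect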
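Kinetic fluorescence (2 min after stimulation buffer) measures Tl+ influx through KCNH2 3.1 expressed by viral transduction in U2OS cells; the rate constant is normalized against DMSO controls serving as positive and negative references.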
MBNL1 CUG block: inhibitors of human MBNL1 binding to CUG repeat RNA. 280,000 compounds, 0.036% hits. Q9NR56. AID 2675. Potency, µM (doses to about 57.5 µM), for inactives: at the highest dose activity change, negative = inhibition, actives largely listed as inhibitors. TR-FRET MBNL1-His/biotin-(CUG)12 binding, 665/545 ratio; active means well fitted inhibition curve with a large enough effect in the signal ratio, with a control signal flat, not every such curve was filed as active; inconclusive means small, poorly fitted or top-dose-only effect, or effect the other way, or a change in a side signal; inactive means no such curve, though single readings can be large or run the other way; the % refers to the signal ratio; further: potency means the concentration at half of the fitted maximal effect; on the % scale 0 is the no-effect control and ±100 the full control effect
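Compound titration spanned 92 nM–58 uM against the MBNL1-His/biotin-(CUG)12 complex. After 60 min at room temperature with 5 nM streptavidin-XL665 and 0.055 ng/ul terbium anti-His, ratiometric 665/545 nm emission (Ex 340 nm) normalized to controls.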
VDR inhibitor: vitamin D3 receptor (human) inhibition; 400,000 compounds, 0.93% hits; P11473; Potency, µM, without a hit: max response, negative = inhibition, usual class: inhibitors; VDR-SRC2-3 peptide fluorescence polarization, 2 h; further: potency means the concentration at half of the fitted maximal effect; on the % scale 0 is the no-effect control and ±100 the full control effect
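Reagent solutions, kept cold and dark, are dispensed first; compounds are then pinned in at 23 nl, plates briefly spun, and incubated 2 h at ambient temperature. Inhibition of VDR–SRC2-3 peptide binding is read by fluorescence polarization.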
KCNH2 WT inh: inhibitors of human wildtype KCNH2 potassium channel | Q12809 | U2OS, BacMam KCNH2, thallium flux FluxOr; hits give low values | activity change, % at 1.84 µM | 340,000 compounds, 0.37% hits | AID 720551;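 active means maximum activity change below -70%; inconclusive means maximum activity change between -70% and -50%; inactive means maximum activity change above -50%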; further: on the % scale 0 is the no-effect control and ±100 the full control effect
Target sequence (Q12809 whole entry, looked up): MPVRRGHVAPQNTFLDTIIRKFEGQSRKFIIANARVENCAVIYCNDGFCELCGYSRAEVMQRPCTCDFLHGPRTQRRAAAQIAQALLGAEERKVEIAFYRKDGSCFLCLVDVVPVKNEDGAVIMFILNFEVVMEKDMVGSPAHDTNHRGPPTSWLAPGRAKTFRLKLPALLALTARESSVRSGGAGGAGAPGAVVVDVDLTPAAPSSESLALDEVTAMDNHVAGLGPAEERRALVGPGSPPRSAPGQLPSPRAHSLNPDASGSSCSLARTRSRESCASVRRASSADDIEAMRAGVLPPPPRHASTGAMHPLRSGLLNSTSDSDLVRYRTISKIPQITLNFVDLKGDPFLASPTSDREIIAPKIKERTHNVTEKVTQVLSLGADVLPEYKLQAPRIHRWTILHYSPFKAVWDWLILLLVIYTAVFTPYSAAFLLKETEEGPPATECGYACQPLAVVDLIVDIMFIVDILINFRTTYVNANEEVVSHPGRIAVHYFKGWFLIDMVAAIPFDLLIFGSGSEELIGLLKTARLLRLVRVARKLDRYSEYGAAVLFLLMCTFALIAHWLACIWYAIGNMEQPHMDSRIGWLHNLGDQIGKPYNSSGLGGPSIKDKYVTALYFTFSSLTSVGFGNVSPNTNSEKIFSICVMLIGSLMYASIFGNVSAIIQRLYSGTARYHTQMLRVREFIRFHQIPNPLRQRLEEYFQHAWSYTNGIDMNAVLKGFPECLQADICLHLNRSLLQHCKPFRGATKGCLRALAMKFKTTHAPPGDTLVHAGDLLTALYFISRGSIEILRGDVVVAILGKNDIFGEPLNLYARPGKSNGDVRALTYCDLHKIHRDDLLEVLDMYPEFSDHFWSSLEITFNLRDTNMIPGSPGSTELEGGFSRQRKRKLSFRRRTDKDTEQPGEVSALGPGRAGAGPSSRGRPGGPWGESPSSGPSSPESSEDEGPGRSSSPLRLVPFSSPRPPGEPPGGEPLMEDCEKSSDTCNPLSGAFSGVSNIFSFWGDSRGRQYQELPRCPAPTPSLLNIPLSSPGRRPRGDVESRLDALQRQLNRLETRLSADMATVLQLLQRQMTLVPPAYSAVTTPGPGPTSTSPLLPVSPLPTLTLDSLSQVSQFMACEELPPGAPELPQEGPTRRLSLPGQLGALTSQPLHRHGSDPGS
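U2OS cells transduced with wild-type KCNH2 virus are loaded with FluxOr dye for 45 min, and thallium flux is measured in kinetic reads before and after stimulation buffer. Rate constants are normalized to DMSO controls.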
PLK1 PBD block: inhibitors of human PLK1 polo-box domain binding; Plk1 PBD binding of FITC phosphopeptide, fluorescence polarization; Potency, µM, for the others: max response, negative = inhibition, hits mostly inhibitors; 360,000 compounds, 2.8% hits; AID 720504; further: potency means the concentration at half of the fitted maximal effect; series mostly up to about 57 µM; on the % scale 0 is the no-effect control and ±100 the full control effect; nearly all actives have a fitted effect of over 65% in size
CBFb RUNX1 block: inhibitors of human CBF-beta and RUNX1 interaction; Q01196+Q13951; AlphaScreen CBFb-His/RUNX1-biotin binding, biochemical; 230,000 tested, under 10 active; Potency, µM (doses to about 59.8 µM), without a hit: at the top dose activity, negative = inhibition, usual class: inhibitors; further: % of control where 0% means no effect
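Read-out: AlphaScreen. Format: His-CBF-beta with biotinylated RUNX1 (30 nM each) preincubated 20 min, compound 15 min, Ni-chelate plus streptavidin beads 90 min; room temperature throughout.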
Numbers without * were called inactive; u = inconclusive; x = no result shown; [ ] = remark or other dose. Unless noted, the call rests on the fitted dose curve; in most records, active means well fitted curve in the direction sought with a large enough effect; inconclusive means small, poorly fitted or top-dose-only effect, or another doubt; inactive means no such curve, though single readings can be large; an effect the other way counts as inactive or inconclusive.

SMILES	KCNH2 3.1 block	MBNL1 CUG block	VDR inhibitor	KCNH2 WT inh	PLK1 PBD block	CBFb RUNX1 block
OCc1cccc(Cl)c1Cl	x	x	-9%	x	x	7%
O=C1/C(=C/C=C/c2ccco2)SC(=S)N1c1ccc(O)cc1	-2	11%	-26%	1	u	x
Cc1ccccc1N(C(=O)c1csnn1)C(C(=O)NC(C)(C)C)c1cccs1 (stereo unspecified)	10	1%	u	4	8.4µM*	-2%
CCN(CC)C(=O)c1ccc2c(c1)N(Cc1ccccc1F)C(=O)c1ccccc1S2=O (stereo unspecified)	x	x	-11%	x	x	x
C=CCn1c(SCC(=O)N2CC(=O)Nc3ccccc32)nc2scc(-c3ccccc3)c2c1=O	15	26%	4%	-14	12µM*	-14%
O=C(Nc1cc(N2CCCCC2)ncn1)c1ccc(F)cc1	18	-8%	-17%	1	30µM*	-8%
COc1ccc2[nH]c3c(=O)n(CCCCC(=O)NCCC(C)C)c(=S)[nH]c3c2c1	-12	-2%	-26%	x	12µM*	8%
CCN1CCC(N(Cc2ccc(F)cc2)C(=O)Nc2ccc(C)c(F)c2)CC1	x	x	7%	x	x	x
CCNC(=S)N1CCN=C1Nc1nc(C)cc(C)n1	9	-3%	1%	1	3%	4%
O=c1[nH]n(-c2ccccc2)c(=O)c2ccccc12	-8	3%	-15%	-5	-9%	-1%
CC(C)Nc1nc(NC(C)C)nc(OCCOC(=O)c2ccccc2)n1	3	-5%[11.5 µM]	-18%	6	-7%	-6%
CN(C)c1ccc(-c2cc(-n3ccnc3)ncn2)cc1	x	x	50µM*	x	x	x
Fc1cccc(Cc2noc(CN3CCCN(C4Cc5ccccc5C4)CC3)n2)c1	-91*	-13%	4%	-136*	5%	5%
COC(=O)c1ccc(C23CC4(C2)[C@H](CN(CC2CCCCC2)[C@@H]4c2ccccc2)C3c2ccc(Cl)nc2)cc1 (stereo partly specified)	-11	-1%	-11%	-7	10%	7%
C=CCn1c(NC(=O)c2ccc(Br)o2)c(C(=O)OCC)sc1=S	1	-7%	89µM*	-9	6.7µM*	-10%
O=C(c1ccc(C(F)(F)F)cc1)N1CCC(=O)N(C(COCc2ccc(C(F)(F)F)cc2)Cc2ccccc2)CC1 (stereo unspecified)	-112*	36%	-3%	1	-10%	2%[2.36 µM]
COc1ccc(NC(=O)C2CCCN2C(=O)NCc2ccccc2)cc1 (stereo unspecified)	-12	x	71µM*	-4	15µM*	u
Cc1ccc(N2C(=O)[C@@H]3[C@H](C2=O)C2c4ccccc4C=CN2[C@@H]3C(=O)c2ccco2)cc1 (stereo partly specified)	-31	u	u	-4	u	-9%
O=C(C(=O)N1CCN(c2ccccc2F)CC1)c1cn(CC(=O)N2CCOCC2)c2ccccc12	-9	0%	u	-11	24µM*	x
CCOc1ccc(CNCc2c(C(=O)O)c(C)n(Cc3ccc(F)cc3Cl)c2C)cc1	x	x	23%	x	x	x
CCn1cc2nc(SCc3cccc(C(F)(F)F)c3)n(Cc3ccc(Cl)cc3)c(=O)c2n1	x	x	5%	x	x	x
Cc1ccc(NC(=O)c2cc(=O)n(Cc3ccccc3)c(=O)[nH]2)cc1C	0	0%	u	0	24µM*	-2%
Cc1cccc(NC(=O)CCS(=O)(=O)c2cc3c(cc2Cl)NC(=O)CO3)c1	-49	-1%	u	1	12µM*	x
CN=c1c([N+](=O)[O-])nn(-c2ccc3c(c2)OCCO3)n1O	-2	u	-19%	-5	24µM*	7%
COc1cccc(-c2nc(CS(=O)(=O)CC(=O)NC3CCC(C)CC3)c(C)o2)c1 (stereo unspecified)	-11	5%	u	-10	24µM*	x
SMILES	KCNH2 3.1 block	MBNL1 CUG block	VDR inhibitor	KCNH2 WT inh	PLK1 PBD block	CBFb RUNX1 block
CC(=O)C1=C(O)C(=O)N(c2ccc(C)cc2)C1c1ccc([N+](=O)[O-])cc1 (stereo unspecified)	-15	u	-4%	x	27µM*	-2%
COCCCNC(=O)CC1C[C@H](C(=O)N2CCCCC2)[C@@]2(CCc3ccccc3)c3[nH]c4ccc(OC)cc4c3CCN2C1=O (stereo partly specified)	-24	x	-27%	4	u	x
O=C(CSc1ncnc2scc(-c3ccccc3)c12)Nc1ccc(C(=O)O)cc1	-3	u	-10%	1	-3%	11%
CO/N=C(\C(=O)N[C@@H]1C(=O)N2C(C(=O)[O-])=C(C[n+]3cccc4c3CCC4)CS[C@H]12)c1csc(N)n1	x	x	28µM*	x	x	x
CN(C)CCN(C(=O)/C=C/c1cccs1)c1nc2ccc(Br)cc2s1	-73*	2%	-3%	-10	-7%	x
CC(=O)c1ccc(OC(=O)c2cccs2)cc1	-5	-9%	-13%	-25	-6%	0%
O=C(Oc1nsnc1N1CCOCC1)N1CCOCC1	-7	2%	-5%	-8	-9%	4%
Cc1ccc(NC(=O)/C(C#N)=C(\N)C(Cl)(Cl)Cl)nc1	-1	18%	u	4	24µM*	-5%
COc1cc2c(cc1NC(=O)COc1ccc(Br)c(C)c1)oc1ccccc12	x	x	-17%	x	x	x
Cc1ccc(-n2c(SCC(N)=O)nc3c(oc4ccccc43)c2=O)cc1C	x	x	-6%	x	x	x
COc1ccc(-n2nc3cc(C)c(N)c(Br)c3n2)cc1	4	61%	-1%	-1	3.8µM*	4%
O=c1c2c3c(sc2nc2n1CCCCC2)CCCC3	-7	-1%	-16%	-2	27µM*	0%
Fc1ccc2[nH]c3c(NCc4ccco4)ncnc3c2c1	x	x	-8%	x	x	x
Cc1nc2sc(C(=O)Nc3ccc(F)cc3)c(N)c2c(-c2ccc(Br)cc2)c1C(=O)Nc1ccc(Cl)cc1	x	x	-29%	x	x	x
CCOc1ccc(CN2CCN(Cc3cnc(-c4ccccc4)s3)CC2CCO)cc1 (stereo unspecified)	-97*	1%	4%	-96*	-16%	-2%
CCOc1ccc2nc(N3CCCC(C(=O)NCc4ccccc4OC)C3)sc2c1 (stereo unspecified)	x	x	26%	x	x	x
Cc1cc(C)c(NC(=O)C2CCN(c3nnc(C)c4c(C)n(-c5ccccc5)nc34)CC2)c(C)c1	x	x	0%	x	x	x
N=c1c2c(-c3ccccc3)c(-c3ccccc3)n(Cc3ccco3)c2ncn1CCCn1ccnc1	-71*	2%	9%	-17	8%	-9%
CCOCc1nnc(NC(=O)c2c(-c3ccccc3)noc2C)s1	0	-2%	u	-13	30µM*	x
COc1ccc(NC(=O)CCn2cccc2)cc1	-78*	-2%	11%	-9	-14%	1%
O=CN1N=C(c2ccccc2)CC1c1ccc(Cl)cc1 (stereo unspecified)	6	-1%	3%	-13	-6%	x
CCOC(=O)C(=O)Nc1nnc(C2CCCCC2)s1	-7	0%	-13%	-7	24µM*	3%

Source: PubChem
